The source of these data is PubChem BioAssay (EPA / NIEHS).

“And” between values parts separate entries of the source, which are not always exact repeats. Equal values may be shown once. More than one record can exist for a structure, and the calls need not agree. The source made the active and inactive calls. The calls were made as follows: active = hit-call score of the fitted dose curve at least 0.9, where 1 is the maximum; inactive = score below 0.9.

Read-out in test [1]: Cyclin D1 (CCND1), CCND1 (gene 595)
Description: LTEA_HepaRG_CCND1: Life Technologies and Expression Analysis (LTEA) Assay for Cyclin D1 (CCND1) using HepaRG (AID 2283451).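 As to AC50: TaqMan qRT-PCR transcript level normalised to ACTB GAPDH and POLR2A housekeeping genes.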 The conditions noted are these: mRNA level, 48 h; actives raise or lower the signal. An outline of the steps: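 Differentiated human HepaRG cells in serum-free induction medium were exposed 48 h to eight half-log concentrations up to 100 uM in 0.5% DMSO; mRNA quantified by TaqMan qRT-PCR, normalized to ACTB, GAPDH, POLR2A, fitted bidirectionally versus DMSO.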

Read-out in test [2]: catalase (CAT), CAT (gene 847)
In words: LTEA_HepaRG_CAT: Life Technologies and Expression Analysis (LTEA) Assay for catalase (CAT) using HepaRG (AID 2283452). The conditions noted are these: mRNA level, 48 h; actives raise or lower the signal. How it is done:
(§1) LTEA_HepaRG is a cell based, multiplexed-readout assay that uses HepaRG, a human liver cell line, with measurements taken at 48 hours after chemical dosing on a 96-well plate.LTEA_HepaRG_CAT is one of 102 assay component(s) measured in the LTEA HepaRG cell culture assay. It is a marker of Oxidative Stress.Data from the assay component LTEA_HepaRG_CAT was analyzed into 1 endpoint. This assay endpoint, LTEA_HepaRG_CAT, was analyzed with bidirectional fitting relative to DMSO as the negative control and baseline of activity. Using a type of inducible reporter, measures of mRNA induction for gain or loss-of-signal activity can be used to understand regulation of transcription factor activity. To generalize the intended target to other relatable targets, this assay endpoint is annotated to the catalase intended target family, where the subfamily is oxidative stress.
(§2) A total of 1060 chemcials from the ToxCast library were tested in eight-point concentration-response experiments. Cell culture and cytotoxicity assays were conducted at Thermo Fisher Scientific's Custom Services facility (Madison, WI). A single lot of human HepaRG cells (Thermo Fisher Scientific, Frederick, MD) was used for the cell culture experiments. 96-well format collagen type I coated plates of human HepaRG cells were prepared using established methods. Briefly, cryopreserved HepaRG cells were thawed, plated at a density of approximately 100,000 cells/well in HepaRG Thaw, Plate, and General Purpose media (HPRG770, Thermo Fisher Scientific), and incubated for 48 hours. 0.5% DMSO was selected as vehicle control to balance the requisite need of DMSO in HepaRG cultures to maintain differentiation (for example, baseline metabolism, proportions of hepatocytes vs. cholangiocytes), while enabling further hepatic receptor pathway activation (for example, PXR and CAR) in response to chemical exposure. 48 hours after plating, the culture medium was replaced with HepaRG Serum-Free Incudtion Media. Cells were exposed to each test chemical in duplicate and maintained in CO2 incubators for another 48 hours. Chemical plates were thawed to room temperature and 200x concentrations of treatment groups were prepared. 8-point conentration-reponse curves were made with the highest exposure at 100 uM, followed by half-log dilutions, all in 0.5% DMSO. Each test plate contained variouse controls, induction positive controls (1mM phenobarbital), cytotoxicity positive controls ([…] aflatoxin B1), vehicle controls (0.5% DMSO), and total lysis controls (0.5% DMSO). Cell morphology images were taken using an Essen IncuCyte FLR automated microscope, with six 96-well plates imaged in about 24 minutes. Images were captured and exported and JPEG files. Spent culture media was transfered to black-well plates for the LDH assay, and remaining media was sorted at -80 C for later use. Cells were treated with RLT buffer and frozen until shipped for gene expression analysis. Total RNA was isolated from the cell suspension in 75 uL of Buffer RLT (Qiagen, Germantown, MD 20874) by Quintiles/Expression Analysis (Durham, NC) using a custom isolation procedure. Total RNA from each plate well was transferred to a preamplification plate. Fluidigm's 96.96 Dynamic ArrayTM (Fluidigm, Amsterdam, the Netherlands) technology was used for gene expression analyses by quantitative reverse transcription polymerase chain reaction (qRT-PCR, performed by Quintiles/Expression Analysis, Durham, NC)89. Standard TaqManTM Assays (Applied Biosystems/ThermoFisher Scientific, Foster City, CA) were used to assess the expression of 93 genes selected based on their selectivity and sensitivity to important hepatic receptors known to be modulated by environmental chemicals; importance in human hepatocyte functionality; and hepatotoxicity. […]

Read-out in test [3]: flavin-containing dimethylaniline monooxygenases 3 (FMO3), FMO3 (gene 2328)
Description: LTEA_HepaRG_FMO3: Life Technologies and Expression Analysis (LTEA) Assay for flavin-containing dimethylaniline monooxygenases 3 (FMO3) using HepaRG (AID 2283453). The conditions noted are these: mRNA level, 48 h; actives raise or lower the signal. An outline of the steps: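 Eight-point concentration-response in serum-free HepaRG cultures (top 100 uM, 0.5% DMSO, 48 h). Read-out: FMO3 mRNA level normalized to three endogenous control genes, fitted bidirectionally versus vehicle.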

Read-out in test [4]: Cytochrome P450 (CYP1A1), CYP1A1 (gene 1543)
Description: LTEA_HepaRG_CYP1A1: Life Technologies and Expression Analysis (LTEA) Assay for Cytochrome P450 (CYP1A1) using HepaRG (AID 2283454). The conditions noted are these: mRNA level, 48 h; actives raise or lower the signal. Here is the method:
as §1, with “plate.LTEA_HepaRG_CYP1A1” for “plate.LTEA_HepaRG_CAT”, “NR mediated metabolism.Data” for “Oxidative Stress.Data”, “LTEA_HepaRG_CYP1A1” for “LTEA_HepaRG_CAT”, “LTEA_HepaRG_CYP1A1,” for “LTEA_HepaRG_CAT,”, “cyp” for “catalase”, “xenobiotic metabolism.” for “oxidative stress.”
as §2

Read-out in test [5]: CFLAR gene, CFLAR (gene 8837)
Description: LTEA_HepaRG_CFLAR: Life Technologies and Expression Analysis (LTEA) Assay for CFLAR gene using HepaRG (AID 2283455). The conditions noted are these: mRNA level, 48 h; actives raise or lower the signal. An outline of the steps: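 Transcript level by qRT-PCR (normalized to ACTB, GAPDH and POLR2A) after 48 h chemical exposure of HepaRG cells, top concentration 100 uM with half-log steps, 0.5% DMSO vehicle, duplicates; fitted bidirectionally against DMSO baseline.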

Read-out in test [6]: Forkhead box O1 (FOXO1), FOXO1 (gene 2308)
Description: LTEA_HepaRG_FOXO1: Life Technologies and Expression Analysis (LTEA) Assay for Forkhead box O1 (FOXO1) using HepaRG (AID 2283456). The conditions noted are these: mRNA level, 48 h; actives raise or lower the signal. An outline of the steps: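 FOXO1 transcript quantified by qRT-PCR after 48 h chemical exposure (top 100 uM, half-log steps, 0.5% DMSO) of HepaRG cells, housekeeping-normalized (ACTB/GAPDH/POLR2A). Changes fitted in both directions relative to vehicle.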

Read-out in test [7]: growth arrest and DNA damage 45 (GADD45A), GADD45A (gene 1647)
In words: LTEA_HepaRG_GADD45A: Life Technologies and Expression Analysis (LTEA) Assay for growth arrest and DNA damage 45 (GADD45A) using HepaRG (AID 2283458). The conditions noted are these: mRNA level, 48 h; actives raise or lower the signal. How it is done: as §1, with “plate.LTEA_HepaRG_GADD45A” for “plate.LTEA_HepaRG_CAT”, “LTEA_HepaRG_GADD45A” for “LTEA_HepaRG_CAT”, “LTEA_HepaRG_GADD45A,” for “LTEA_HepaRG_CAT,”, “cell cycle” for “catalase”, “Oxidative Stress.” for “oxidative stress.”
as §2

Read-out in test [8]: Forkhead box O3 (FOXO3), FOXO3 (gene 2309)
In words: LTEA_HepaRG_FOXO3: Life Technologies and Expression Analysis (LTEA) Assay for Forkhead box O3 (FOXO3) using HepaRG (AID 2283459). The conditions noted are these: mRNA level, 48 h; actives raise or lower the signal. An outline of the steps:
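FOXO3 transcript measured by qRT-PCR (normalized to ACTB, GAPDH, POLR2A) after 48 h exposure of HepaRG cells in serum-free induction medium. Duplicates, eight half-log concentrations up to 100 uM, 0.5% DMSO; gain or loss fitted against DMSO.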

Read-out in test [9]: ABC Transporter (ABCB1), ABCB1 (gene 5243)
Description: LTEA_HepaRG_ABCB1: Life Technologies and Expression Analysis (LTEA) Assay for ABC Transporter (ABCB1) using HepaRG (AID 2283460). The conditions noted are these: mRNA level, 48 h; actives raise or lower the signal. An outline of the steps: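 ABCB1 transcript level measured by TaqMan qRT-PCR against three housekeeping genes after 48 h chemical exposure of differentiated HepaRG cells. Top concentration 100 uM, half-log steps, eight points, 0.5% DMSO vehicle; bidirectional fit relative to DMSO.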

Test [10] in a line: CEETOX_H295R_TESTO: CeeTox H295R High-throughput Steroidogenesis Assay for Testosterone (TESTO) (AID 2283457). The conditions noted are these: actives raise or lower the signal. Put shortly: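 H295R human adrenal cells in DMEM/F12 with ITS+ and Nu-Serum, exposed to chemicals for 48 h. Testosterone in medium measured by MTBE extraction, reverse-phase HPLC-MS/MS; bidirectional fit versus DMSO baseline. MTT viability checked in same wells.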

Consider `CC/C(=C(\c1ccccc1)c1ccc(OCCN(C)C)cc1)c1ccccc1`, for which the AC50 in test [1] is 28.1 µM (active) and 38.6 µM (active); in [2], 51.7 µM (active); in [3], 27.9 µM (active) and 33.7 µM (active); in [4] it was 26.8 µM (active) and 68.3 µM (active); in [5], 64.9 µM (active) and 93.4 µM (active); in test [6], 69.8 µM (active). The concentration at half-maximal activity (AC50) in test [8] was 66.8 µM (active); in [9], 76.5 µM (active) and 77.8 µM (active). Moreover, the compound was classed as inactive in [2], in test [6], in [7] and in [8].
For `CCCCOCCOCCO`, the compound was classed as inactive in test [1], in [2], in test [3], in [5], in test [6] and in test [7]. For the same compound, the compound was classed as inactive in test [8] and in test [9]. The half-maximal activity concentration (AC50) in [4] is 50 µM (active).
As to `CC=CC(=O)C1=C(C)C=CCC1(C)C`, the call in [10] was inactive.
For `COC(=O)c1ccc(C(=O)OC)cc1`, the call in test [1], in [2], in test [3], in test [5], in test [6] and in test [7] was inactive. For the same compound, the result in test [8] and in test [9] was inactive. The half-maximal activity concentration (AC50) in test [4] is 65.1 µM (active).
Regarding `OCCCO`, in test [10], the call was inactive.
Consider `C#C[C@]1(O)CC[C@H]2[C@@H]3CCc4cc(O)ccc4[C@H]3CC[C@@]21C`, for which the compound was called inactive in test [1], in test [2], in [3], in test [4], in test [5] and in test [6]. Moreover, the outcome in test [7], in test [8] and in [9] was inactive.
For `O=C(c1ccc(OCCN2CCCCC2)cc1)c1c(-c2ccc(O)cc2)sc2cc(O)ccc12`, the AC50 in [1] is 96.1 µM (active); in [2], 50 µM (active); in [3], 72.3 µM (active); in [5], 65.4 µM (active); in [6], 86 µM (active); in test [9], 72.7 µM (active). Besides, the call in [4], in test [7] and in test [8] was inactive.
Take `CC(=N[Si](C)(C)C)O[Si](C)(C)C`: the compound was classed as inactive in test [10].
On the same count and under the same terms, in the case of `CC(C)(C)c1cccc(O)c1` it was “inactive”.
For `C=C(C)C(N)=O`, the call in [1], in test [2], in test [3], in test [5], in test [6] and in [7] was inactive. Moreover, the call in test [8] and in [9] was inactive. In addition, the concentration at half-maximal activity (AC50) in [4] is 50 µM (active).
With `C[C@]12CC[C@@H]3c4ccc(O)cc4CC[C@H]3[C@@H]1CC[C@@H]2O`, the compound was called inactive in test [1], in test [2], in test [3], in [5], in test [6] and in test [7]. In [8], the compound was classed as inactive. The AC50 is 66.1 µM (active) in test [4] and 6.57 µM (active) in test [9].
